In PubChem BioAssay AID1159580 (chemical genetic matrix, 2015):
About 2,000 (36%) of roughly 5,500 compounds were called active. About 18% were inconclusive and are not listed. Rule as the data show it: active = normalized growth mostly below about 0.91 (no sharp cut-off); inconclusive = no clear call, values can overlap the other calls; inactive = mostly above about 0.92. The list shows a part of the results.

Assay: chemical genetic growth profiling, strain panel (AID 1159580);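 also: tested at 20 µM; growth read once vehicle control cultures reached saturation at 30 °C; 1 = growth at the plate median or of vehicle wells; lower values mean less growth of the strain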
Details: growth OD

Measured: normalized growth

COC(=O)C1[C@H]2C[C@H]3c4[nH]c5ccccc5c4CCN3C[C@@H]2CC[C@@H]1O (some centres not stated)
inactive: S. cerevisiae deletion strains, locus YJR075W, strain HOC1, active compounds read low 1.02 | S. cerevisiae deletion strains, locus YKL009W, strain mrt4, active compounds read low 0.996 | S. cerevisiae deletion strains, locus YKL068W, active compounds read low 1.01 | S. cerevisiae deletion strains, locus YKL085W, strain MDH1 (second series), active compounds read low 1.01 | S. cerevisiae deletion strains, locus YKL085W, strain MDH1, active compounds read low 1.01 | S. cerevisiae deletion strains, locus YKL160W, strain elf1, active compounds read low 0.987 | S. cerevisiae deletion strains, locus YKL190W, strain CNB1, active compounds read low 1.02 | S. cerevisiae deletion strains, locus YKR001C, strain vps1, active compounds read low 1.02 | S. cerevisiae deletion strains, locus YKR026C, strain gcn3, active compounds read low 0.971 | S. cerevisiae deletion strains, locus YKR091W, strain srl3, active compounds read low 0.985 | S. cerevisiae deletion strains, locus YLL001W, strain dnm1, active compounds read low 0.984 | S. cerevisiae deletion strains, locus YLL026W, active compounds read low 0.965 | S. cerevisiae deletion strains, locus YLL041C, strain sdh2, active compounds read low 0.974 | S. cerevisiae deletion strains, locus YLR027C, strain aat2, active compounds read low 0.988 | S. cerevisiae deletion strains, locus YLR039C, strain RIC1, active compounds read low 1.02 | S. cerevisiae deletion strains, locus YLR058C, strain SHM2, active compounds read low 1.01 | S. cerevisiae deletion strains, locus YLR102C, strain apc9, active compounds read low 1.02 | S. cerevisiae deletion strains, locus YLR113W, strain HOG1, active compounds read low 1.01 | S. cerevisiae deletion strains, locus YLR221C, strain rsa3, active compounds read low 1.01 | S. cerevisiae deletion strains, locus YLR258W, strain gsy2, active compounds read low 0.98 | S. cerevisiae deletion strains, locus YLR262C, strain YPT6 (second series), active compounds read low 0.974 | S. cerevisiae deletion strains, locus YLR262C, strain YPT6, active compounds read low 1 | S. cerevisiae deletion strains, locus YLR268W, strain sec22, active compounds read low 1.06 | S. cerevisiae deletion strains, locus YLR320W, strain mms22, active compounds read low 1.02 | S. cerevisiae deletion strains, locus YLR330W, strain CHS5, active compounds read low 1.01 | S. cerevisiae deletion strains, locus YLR342W, strain FKS1 (second series), active compounds read low 1 | S. cerevisiae deletion strains, locus YLR342W, strain FKS1, active compounds read low 0.981 | S. cerevisiae deletion strains, locus YLR357W, strain rsc2, active compounds read low 0.985 | S. cerevisiae deletion strains, locus YLR370C, strain arc18, active compounds read low 0.965 | S. cerevisiae deletion strains, locus YLR371W, strain rom2, active compounds read low 1.02 | S. cerevisiae deletion strains, locus YLR384C, strain iki3, active compounds read low 0.969 | S. cerevisiae deletion strains, locus YLR418C, strain cdc73, active compounds read low 1.02 | S. cerevisiae deletion strains, locus YML016C, strain PPZ1, active compounds read low 1.01 | S. cerevisiae deletion strains, locus YML032C, strain rad52, active compounds read low 1.03 | S. cerevisiae deletion strains, locus YML120C, strain ndi1, active compounds read low 0.966 | S. cerevisiae deletion strains, locus YML124C, strain tub3, active compounds read low 1.01 | S. cerevisiae deletion strains, locus YMR058W, strain fet3, active compounds read low 0.974 | S. cerevisiae deletion strains, locus YMR078C, strain ctf18, active compounds read low 1.01 | S. cerevisiae deletion strains, locus YMR125W, strain sto1, active compounds read low 0.981 | S. cerevisiae deletion strains, locus YMR129W, active compounds read low 0.988 | S. cerevisiae deletion strains, locus YMR205C, strain PFK2, active compounds read low 0.991 | S. cerevisiae deletion strains, locus YMR223W, strain ubp8, active compounds read low 1.01 | S. cerevisiae deletion strains, locus YMR231W, strain pep5, active compounds read low 0.978 | S. cerevisiae deletion strains, locus YMR263W, strain SAP30, active compounds read low 1.03 | S. cerevisiae deletion strains, locus YMR307W, strain GAS1, active compounds read low 0.952 | S. cerevisiae deletion strains, locus YNL067W, strain RPL9B, active compounds read low 1.03 | S. cerevisiae deletion strains, locus YNL071W, strain lat1, active compounds read low 0.976 | S. cerevisiae deletion strains, locus YNL128W, strain TEP1, active compounds read low 1.02 | S. cerevisiae deletion strains, locus YNL153C, strain GIM3, active compounds read low 1.01 | S. cerevisiae deletion strains, locus YNL183C, strain NPR1, active compounds read low 0.981 | S. cerevisiae deletion strains, locus YNL209W, strain ssb2, active compounds read low 0.959 | S. cerevisiae deletion strains, locus YNL233W, strain BNI4, active compounds read low 1.01 | S. cerevisiae deletion strains, locus YNL248C, strain rpa49, active compounds read low 0.998 | S. cerevisiae deletion strains, locus YNL250W, strain rad50, active compounds read low 1.02 | S. cerevisiae deletion strains, locus YNL271C, strain bni1, active compounds read low 1.02 | S. cerevisiae deletion strains, locus YNL298W, strain CLA4, active compounds read low 1.02 | S. cerevisiae deletion strains, locus YNL307C, strain MCK1, active compounds read low 1.02 | S. cerevisiae deletion strains, locus YNL322C, strain KRE1 (second series), active compounds read low 0.973 | S. cerevisiae deletion strains, locus YNL322C, strain KRE1, active compounds read low 1.02 | S. cerevisiae deletion strains, locus YNR049C, strain mso1, active compounds read low 0.97 | S. cerevisiae deletion strains, locus YNR052C, strain pop2, active compounds read low 1.02 | S. cerevisiae deletion strains, locus YOL006C, strain TOP1, active compounds read low 1.06 | S. cerevisiae deletion strains, locus YOL012C, strain htz1 0.74 | S. cerevisiae deletion strains, locus YOL147C, strain pex11, active compounds read low 1.02 | S. cerevisiae deletion strains, locus YOR001W, strain rrp6, active compounds read low 0.961 | S. cerevisiae deletion strains, locus YOR061W, strain CKA2, active compounds read low 1.01 | S. cerevisiae deletion strains, locus YOR069W, strain VPS5, active compounds read low 1.01 | S. cerevisiae deletion strains, locus YOR070C, strain gyp1, active compounds read low 0.983 | S. cerevisiae deletion strains, locus YOR080W, strain dia2, active compounds read low 0.934 | S. cerevisiae deletion strains, locus YOR083W, strain WHI5, active compounds read low 0.979 | S. cerevisiae deletion strains, locus YOR106W, strain vam3, active compounds read low 0.949 | S. cerevisiae deletion strains, locus YOR136W, strain idh2, active compounds read low 1.02 | S. cerevisiae deletion strains, locus YOR144C, strain elg1, active compounds read low 1.01 | S. cerevisiae deletion strains, locus YOR184W, strain ser1, active compounds read low 1.01 | S. cerevisiae deletion strains, locus YOR231W, strain MKK1, active compounds read low 1.02 | S. cerevisiae deletion strains, locus YOR265W, strain rbl2, active compounds read low 0.978 | S. cerevisiae deletion strains, locus YOR270C, strain vph1, active compounds read low 0.935 | S. cerevisiae deletion strains, locus YOR290C, strain snf2, active compounds read low 0.974 | S. cerevisiae deletion strains, locus YOR316C, strain cot1, active compounds read low 1.02 | S. cerevisiae deletion strains, locus YPL051W, strain arl3, active compounds read low 0.961 | S. cerevisiae deletion strains, locus YPL055C, strain LGE1, active compounds read low 1.02 | S. cerevisiae deletion strains, locus YPL078C, strain atp4, active compounds read low 0.963 | S. cerevisiae deletion strains, locus YPL106C, strain sse1, active compounds read low 0.906 | S. cerevisiae deletion strains, locus YPL240C, strain hsp82, active compounds read low 0.995 | S. cerevisiae deletion strains, locus YPL241C, strain CIN2, active compounds read low 1.01 | S. cerevisiae deletion strains, locus YPL256C, strain CLN2, active compounds read low 0.998 | S. cerevisiae deletion strains, locus YPR119W, strain clb2, active compounds read low 1.02 | S. cerevisiae deletion strains, locus YPR141C, strain kar3, active compounds read low 1.02 | S. cerevisiae deletion strains, locus YPR163C, strain tif3, active compounds read low 1.02 | S. cerevisiae deletion strains, locus YPR167C, strain met16, active compounds read low 1.02 | S. cerevisiae deletion strains, strain wtn01, active compounds read low 1.04 | S. cerevisiae strains, strain wild type, active compounds read low 1
